# Laboratory results as given in ChEMBL document CHEMBL3433997, “St. Jude Leishmania screening dataset” (2016).
# What was measured:
# Format in all cases: functional
# [1] = target: Solute carrier family 2, facilitated glucose transporter member 1 (Homo sapiens) (UniProt P11166); assay: ST_JUDE_LEISH: Cytotoxicity at 2uM final concentration against transgenic Leishmania Mexicana promastigotes LmGLUT1 that are glucose transport deficient and complemented with the human glucose transporter GLUT1. Activity is measured by DNA content using SYBR green in vitro
# [2] = target: Hexose transporter 1 (Plasmodium falciparum) (UniProt O97467); assay: ST_JUDE_LEISH: Cytotoxicity at 2uM final concentration against transgenic Leishmania Mexicana promastigotes LmPfHT that are glucose transport deficient and complemented with the Plasmodium falciparum hexose transporter. Activity is measured by DNA content using SYBR green in vitro
# [3] = target: Glucose transporter (Leishmania mexicana) (UniProt O61059); assay: ST_JUDE_LEISH: Cytotoxicity at 2uM final concentration against transgenic Leishmania Mexicana promastigotes LmGT2 that are glucose transport deficient and complemented with the L. Mexicana glucose transporter 2. Activity is measured by DNA content using SYBR green in vitro
# Solute carrier family 2, facilitated glucose transporter member 1 (Homo sapiens), sequence (P11166 whole entry): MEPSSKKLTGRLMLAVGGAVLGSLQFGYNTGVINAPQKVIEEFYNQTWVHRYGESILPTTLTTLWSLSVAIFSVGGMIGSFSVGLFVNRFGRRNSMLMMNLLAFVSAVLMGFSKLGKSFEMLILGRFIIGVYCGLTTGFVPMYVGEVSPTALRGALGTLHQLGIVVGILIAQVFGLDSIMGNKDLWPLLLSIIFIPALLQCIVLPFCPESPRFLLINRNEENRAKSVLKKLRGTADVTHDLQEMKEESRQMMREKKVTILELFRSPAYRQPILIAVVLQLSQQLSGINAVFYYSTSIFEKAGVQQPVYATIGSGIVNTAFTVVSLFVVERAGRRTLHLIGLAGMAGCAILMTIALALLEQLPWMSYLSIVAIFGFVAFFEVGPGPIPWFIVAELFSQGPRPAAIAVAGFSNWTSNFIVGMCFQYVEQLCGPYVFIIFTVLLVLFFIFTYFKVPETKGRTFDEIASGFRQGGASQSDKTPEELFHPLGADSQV
SMILES,inhibition [1],inhibition [2],inhibition [3]
O=C(Nc1ccc(Cl)cc1Cl)N[C@H]1CCN(CCCCCNC(=O)C2CC2c2ccc(Cl)c(Cl)c2)C1 (stereo partly drawn),3.75%,4.63%,4.05%
O=C(Nc1ccc(Cl)cc1)c1cccc2nc(C(F)(F)F)[nH]c12,9.28%,9.14%,5.94%
CON(C)C(=O)[C@@H](CCCCNC(=O)OCc1ccccc1)NC(=O)OC(C)(C)C,-0.81%,-1.84%,-1.83%
c1ccc(CSC2=NNC(c3ccccn3)S2)cc1 (stereo not drawn),0.82%,3.23%,2.48%
COc1cc2c(c(OC)c1[N+](=O)[O-])C=CC1(O2)N(C)c2ccc([N+](=O)[O-])cc2C1(C)C (stereo not drawn),4.19%,0.99%,1.36%
CN1Cc2ccc(NS(=O)(=O)c3ccc(-c4ccoc4)cc3)cc2C1,-2.45%,-1.72%,-3.6%
Oc1cc(Nc2ccnc3cc(-c4ccc(CN5CCCCC5)o4)c(Cl)cc23)c(Cl)cc1F,1.26%,1.8%,1.57%
CN(C)Cc1cccc(-c2ccc(NC(=O)c3ccc4c(=O)n(CCN5CCCCC5)cnc4c3)cc2)c1,3.67%,3.74%,0.81%
CS(=O)(=O)CCNCc1nc(-c2ccc3c(=O)[nH]cnc3c2)cs1,18.2%,48%,31.5%
CS(=O)(=O)c1cccc(-c2cnc(N)c3cc(-c4ccc5c(c4)OCO5)ccc23)c1,8.59%,8.33%,7.36%
Nc1ccc2nc(C=Cc3ccccc3)[nH]c2c1,1.45%,0.85%,3.06%
O=C(Nc1cccc(-c2csc(-c3nc4ccccc4[nH]3)c2)c1)c1ccoc1,3.4%,3.05%,1.11%
COc1cc2nc(N3CCC(CNC(=O)c4ccc(-c5cccc(C#N)c5)cc4)CC3)nc(N)c2cc1OC,3.6%,2.28%,2.21%
O=C(NCC1CCN(CC2CCCCC2)C1)c1cc(-c2cccc(C(F)(F)F)c2)cs1 (stereo not drawn),-1.1%,-0.44%,-2.1%
CCOC(=O)c1ccc(NC(=O)c2ccccc2C(=O)O)cc1,0.53%,1.23%,-0.02%
Cc1cc(SC(C)(C)C)cc2c(Cl)c(C(N)=O)cnc12,89%,93.7%,85.8%
CN(C(=O)c1cc2c(-c3cncnc3)cccc2[nH]1)c1ccccc1,2.07%,-0.81%,-0.72%
CN(C)CCCn1c(C(=O)OC(c2ccccc2)c2ccccc2)cc2cc(OCc3ccccc3)ccc21,-0.72%,0.08%,-2.32%
Cc1cccc(OC(C)C(=O)Nc2cc(C(F)(F)F)ccc2N2CCOCC2)c1 (stereo not drawn),2.38%,3.02%,6.44%
Cc1ccc2c(=NN=Cc3cccc(Cl)c3)cc(C)[nH]c2c1,0.92%,0.93%,1.04%
COc1cc2nc(N3CC(C)N(C(=O)Cc4ccc(-c5ccccc5)cc4)C(C)C3)nc(N)c2cc1OC (stereo not drawn),6.24%,5.22%,3.8%
Cc1cccc2nc(-c3cccc(-c4cccc(C(=O)NCCN5CCCC5)c4)c3)[nH]c12,1.04%,1.28%,-0.38%
CC(C)(C)c1nn(-c2ccc(Cl)cc2)c2[nH]c(=O)c(CNCc3cccs3)cc12,3.3%,3.24%,2.34%
Cc1cc(N2CCOCC2)nc(Nc2ccc(NC(=O)Nc3ccc(F)cc3)cc2)n1,-0.56%,-2.91%,1.66%

SMILES,inhibition [1],inhibition [2],inhibition [3]
COCCNCc1cccc(-c2ccc3c(Nc4cc(O)c(Cl)cc4F)ccnc3c2)c1,2.97%,3.2%,2.93%
N#Cc1cc([N+](=O)[O-])ccc1-n1nc(-c2cccc(Cl)c2)n(Cc2ccco2)c1=S,1.94%,1.56%,-3.52%
Cc1cc(=NN=Cc2ccc(F)cc2)c2cc(C(F)(F)F)ccc2[nH]1,2.35%,2.57%,0.92%
CCCN(CCC)CCCN(CCCN(CCC)CCC)c1cc(C)nc(Nc2ccc(Cl)cc2)n1,3.33%,1.71%,2.52%
Cc1cccc2nc(-c3cccc(-c4ccc(CNCCNC(=O)c5ccnn5C)cc4)c3)[nH]c12,-1.64%,0.67%,-2.92%
COc1ccc2nc(N(CCCn3ccnc3)C(=O)C=Cc3cccs3)sc2c1,3.73%,3.16%,-2.84%
Cc1nc(-c2ccc(-c3ccc(C(=O)Nc4ccc(-n5ccnc5)c(N5CCN(C)CC5)c4)cc3)c(C)c2)no1,2.82%,2.86%,0.79%
CCOC(=O)c1ccc(NC(=O)N(Cc2ccc(-c3ccc(CN4CCNCC4)cc3)cc2)C2CCN(Cc3ccccc3)CC2)cc1,3.61%,2.86%,-1.08%
Cc1cccc(Nc2c(-c3cc(Br)ccc3O)nc3ncccn23)c1,0.12%,-0.3%,-1.33%
O=C(/C=C/c1ccc(Cl)cc1)NCCCCCN1CCCN(C(=O)Nc2ccc(F)c(Cl)c2)CC1,5.5%,3.92%,4.64%
Oc1ccc(CCCNc2nc(NCc3cccc4ccccc34)nc(NC3CCNCC3)n2)cc1,-0.36%,3.07%,2%
CS(=O)(=O)c1ccccc1CNC(=O)c1ccc(-c2ccc(-c3nc4cc(C(F)(F)F)ccc4[nH]3)s2)cc1,7.56%,2.99%,0.84%
CC(C)c1sc(N2CCN(C)CC2)nc1C(=O)NCCc1cccc(Cl)c1,6.7%,3.42%,3.93%
O=C1OC2(CN1CC1CCN(Cc3ccc(O)cc3Cl)C1)c1ccccc1-c1ccccc12 (stereo not drawn),0.5%,-2.55%,2.67%
Fc1ccc2[nH]c(-c3cccc(-c4ccc(CNCC5CCCO5)cc4)c3)nc2c1 (stereo not drawn),1.13%,-3.6%,-1.42%
CN(C)CCOc1cc(NC(=O)Nc2ccc(-c3ccncc3)c3ccccc23)ccc1I,6.39%,8.78%,1.62%
CN=C(Nc1c(Cl)cccc1Cl)N(C)C,2.85%,4.13%,4.17%
Cn1nccc1C(=O)NCCNCc1ccc(-c2cccc(-c3nc4ccccc4[nH]3)c2)cc1,-0.28%,-0.94%,0.68%
CS(=O)(=O)c1ccc2c(c1)CCN(CCC1CCC(NC(=O)C(=Cc3ccc(Cl)cc3Cl)c3ccc(-c4ccccc4)cc3)CC1)CC2 (stereo not drawn),-0.33%,3.12%,3.51%
CN1CCN(c2ccc(Nc3c4ccccc4nc4ccccc34)cc2)CC1,7.02%,6.39%,5.74%
OCC1CCN(Cc2ccc(-c3ccc(-c4nc5cc(F)ccc5[nH]4)cc3)cc2)CC1,6.63%,4.55%,4.78%
O=C(Nc1ccc(-c2cccc(-c3nc4cc(F)ccc4[nH]3)c2)cc1)Nc1ccc(Cl)c(Cl)c1,3.29%,1.92%,3.36%
CN(C(=O)c1nn(-c2ccccn2)c2nccc(-c3cccs3)c12)C1CCCCC1,5.01%,5.58%,3.33%
COc1ccc(C2C(C(=O)Nc3cc(OC)c(OC)c(OC)c3)c3cc(OC)c(OC)cc3C(=O)N2C)cc1 (stereo not drawn),1.9%,1.7%,2.37%

SMILES,inhibition [1],inhibition [2],inhibition [3]
CC(C)CC(=O)Nc1cc(=O)[nH]c2nc(-c3ccccc3)nn12,3.45%,3.9%,4.09%
COc1ccc(NC(=O)CSc2nc(-c3ccccc3Cl)ns2)cc1,1.15%,-1.47%,-2.13%
CC(=O)N(C)C1CCN(Cc2cccc(-c3ccc(-c4nc5cc(C(F)(F)F)ccc5[nH]4)cc3)c2)C1 (stereo not drawn),2.39%,-4.29%,3.1%
CC(Cc1ccc(NC(=O)c2ccc(CNCCc3ccccc3)cc2)cc1)NCCc1cccc(Cl)c1 (stereo not drawn),68.9%,36%,4.52%
COc1ccc(C(C(=O)NC2CCN(C[C@H](O)c3ccnc4ccc(OC)cc34)CC2)N2CCN(c3ccc(Cl)c(Cl)c3)CC2)cc1 (stereo partly drawn),-0.26%,-2.17%,-4.15%
FC(F)(F)c1ccc2[nH]c(-c3ccc(-c4ccc(CN5CCN(c6ccncc6)CC5)cc4)cc3)nc2c1,77.4%,85.7%,69%
OC(CNC1CCCCC1)Cn1c2ccc(I)cc2c2cc(I)ccc21 (stereo not drawn),0.77%,1.51%,1.17%
CCc1cc(C(=O)c2cccc(C)c2)c(NC(=O)CN2CCN(C(=O)c3ccco3)CC2)s1,2.38%,2.67%,2.44%
O=C(/C=C/c1ccc(Cl)c(Cl)c1)NCCCCCN1CCC(C(=O)Nc2ccc3c(c2)OCO3)CC1,6.29%,5.08%,5.17%
CN(Cc1cccc(C#N)c1)C1CCN(c2cc(NC(=O)c3ccc(F)cc3)ccn2)CC1,3.29%,2.12%,4.06%
C=CCOC(=O)O[C@@H]1[C@@H](OC(=O)OCC=C)[C@@H](OC)O[C@H](COC(c2ccccc2)(c2ccccc2)c2ccccc2)[C@H]1OC(=O)OCC=C,4.46%,3.53%,4.42%
Clc1cccc(C23N/C(=N\c4nc5ccccc5[nH]4)NC2(c2ccccc2)N/C(=N\c2nc4ccccc4[nH]2)N3)c1 (stereo not drawn),5.03%,4.69%,4.94%
Cc1cc2nc(-c3ccc(OCC(=O)NCc4ccc(C(C)(C)C)cc4)cc3)[nH]c2cc1C,6.86%,7.11%,6.35%
O=C1OC(c2ccccc2)(c2ccccc2)CN1CC1CCN(Cc2ccc(O)c(Cl)c2)CC1,70%,70.4%,32.2%
CS(=O)(=O)Nc1cccc(-c2cnc3[nH]cc(-c4cc(N)cc(C(=O)O)c4)c3c2)c1,0.76%,1.94%,-0.41%
Nc1ccc(-c2ccc(NC(=O)Nc3ccccc3)cc2)cn1,2.95%,2.5%,3.08%
Cc1nc(O)c2c(ccc3ccc(CNc4ccc(C(=O)N[C@@H](CCC(=O)O)C(=O)O)c(F)c4)cc32)n1,-0.83%,0.87%,-0.16%
COc1ccc2nccc([C@@H](O)CN3CCC(c4cc(-c5ccc(Cl)cc5)[nH]n4)CC3)c2n1,64.9%,78.2%,81.2%
Oc1ccc2ccccc2c1CNCC1CCCCC1,0.28%,3.31%,2.73%
FC(F)(F)c1ccc2[nH]ccc(=NN=Cc3ccccc3Cl)c2c1,2.85%,1.66%,1.62%
CN(C)CC(O)C(c1ccccc1)c1ccc(Cl)cc1 (stereo not drawn),5.17%,1.04%,0.76%
CC(=O)Nc1nc(C(=O)Nc2ccc(-c3ccc(-c4nc5cc(F)ccc5[nH]4)cc3)cc2)cs1,2.38%,-2.61%,-1.02%
C[C@H](NC(=O)c1cc(-c2ccc(C(C)(C)C)cc2)no1)C(=O)O.C[C@H](NC(=O)c1conc1-c1ccc(C(C)(C)C)cc1)C(=O)O,-0.02%,0.23%,1.58%
